Measured values: PMC5540273 (PLoS ONE, 2017)

How the values were obtained:
Conditions in all cases: concentration: 1 μM, replicates: in singlicate; n = 1
[1] = system: WNK1
[2] = system: WNK2
[3] = system: WNK3
[4] = system: WNK4
[5] = system: T1, YANK1
T1 construct: gene STK32A

[6] = system: T2, YANK2
T2 construct: gene STK32B

[7] = system: T3, YANK3
T3 construct: gene STK32C

[8] = system: T4, YES
T4 construct: gene YES1

[9] = system: T5, YSK1
T5 construct: gene STK25

[10] = system: T6, YSK4
T6 construct: gene MAP3K19

[11] = system: ZAK
[12] = system: ZAP70
[13] = system: T7, p38-alpha
T7 construct: gene MAPK14

[14] = system: T8, p38-beta
T8 construct: gene MAPK11

[15] = system: p38-delta
[16] = system: T9, p38-gamma
T9 construct: gene MAPK12
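Note: KINOMEscan kinase panel screen.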

SMILES	%Inh [1]	%Inh [2]	%Inh [3]	%Inh [4]	%Inh [5]	%Inh [6]	%Inh [7]	%Inh [8]	%Inh [9]	%Inh [10]	%Inh [11]	%Inh [12]	%Inh [13]	%Inh [14]	%Inh [15]	%Inh [16]
COc1cccc(NC(=O)NCCNc2ccnc(Nc3ccc(F)cc3)n2)c1 [GSK1379879]	5%	22%	22%	46%	0%	0%	0%	0%	0%	44%	34%	17%	0%	0%	59%	0%
O=C1NC(=O)C(c2ccccc2Cl)=C1Nc1cccc(Cl)c1 [SB-342409]	14%	8%	0%	1%	0%	0%	100%	17%	15%	40%	21%	0%	0%	0%	28%	0%
CCNc1nccc(-c2c(-c3ccc(F)cc3)ncn2C2CCN(C)CC2)n1	0%	0%	0%	0%	0%	0%	0%	3%	5%	0%	7%	0%	99.8%	63%	0%	36%
Cc1cccc(Nc2nc(N[C@H]3CCCC[C@H]3N)ncc2C(N)=O)c1.Cl [GSK986310]	9%	30%	32%	0%	50%	46%	51%	44%	54%	82%	0%	92.9%	0%	0%	45%	0%
Nc1ncnc2scc(-c3ccc(NC(=O)Cc4cc(F)ccc4F)cc3)c12.O=C(O)C(F)(F)F [SB-731254-M]	0%	0%	0%	25%	89%	90.1%	28%	29%	0%	97.8%	4%	0%	0%	7%	0%	41%
Cc1cc(-c2ccnc(Nc3cccc(C#N)c3)n2)cc(C)c1O [GSK1440913]	7%	0%	4%	26%	7%	0%	13%	19%	4%	97%	16%	2%	0%	0%	99.7%	91.6%
Fc1cc(Cl)ccc1Nc1ccnc2cc(-c3ccc(CN4CCOCC4)o3)ccc12 [GW560109]	10%	4%	1%	8%	8%	21%	24%	84%	0%	71%	50%	3%	28%	0%	25%	0%
Cl.O=C(Nc1ccc(Oc2ccc3[nH]c(NC(=O)c4ccco4)nc3c2)cc1)Nc1cc(C(F)(F)F)ccc1F [GW683134]	2%	0%	14%	9%	2%	0%	14%	61%	0%	92.9%	99.2%	0%	65%	74%	39%	0%
CNc1nccc(-c2ccc3c(N)n[nH]c3c2)n1 [GSK2206003]	1%	0%	4%	2%	62%	53%	20%	24%	20%	76%	22%	0%	6%	0%	22%	25%
Nc1cccc(-c2ccc3c(N)n[nH]c3c2)c1 [GSK2193613]	6%	0%	7%	0%	9%	0%	25%	0%	22%	96.4%	11%	0%	6%	0%	17%	45%
CSc1ccc(NC2=C(c3ccc(Cl)cc3)C(=O)NC2=O)cc1 [SB-317658]	20%	24%	4%	0%	0%	2%	33%	0%	0%	21%	28%	0%	0%	12%	11%	0%
N#CC1(c2cccc(C(=O)Nc3cccc(Oc4ccc5nc(NC(=O)C6CC6)sc5n4)c3)c2)CC1	6%	0%	0%	0%	0%	9%	0%	98.7%	37%	98.9%	90%	0%	40%	36%	0%	26%
Fc1cc(Cl)ccc1Nc1ccnc2cc(-c3ccc(CN4CCSCC4)o3)ccc12 [GW560106]	1%	0%	35%	14%	7%	24%	1%	79%	19%	66%	52%	0%	35%	0%	36%	0%
